# In publication PMC7883291:
# Assays:
# Assay in all cases: cross-link between two proteins; cross-linking mass spectrometry
# [1] = target: Acyl carrier protein, mitochondrial (UniProt P52505)
# [2] = target: NADH dehydrogenase [ubiquinone] 1 beta subcomplex subunit 11, mitochondrial (UniProt Q8HXG5)
# [3] = target: T1, Cytochrome b-c1 complex subunit 2, mitochondrial (UniProt P23004)
# T1 sequence: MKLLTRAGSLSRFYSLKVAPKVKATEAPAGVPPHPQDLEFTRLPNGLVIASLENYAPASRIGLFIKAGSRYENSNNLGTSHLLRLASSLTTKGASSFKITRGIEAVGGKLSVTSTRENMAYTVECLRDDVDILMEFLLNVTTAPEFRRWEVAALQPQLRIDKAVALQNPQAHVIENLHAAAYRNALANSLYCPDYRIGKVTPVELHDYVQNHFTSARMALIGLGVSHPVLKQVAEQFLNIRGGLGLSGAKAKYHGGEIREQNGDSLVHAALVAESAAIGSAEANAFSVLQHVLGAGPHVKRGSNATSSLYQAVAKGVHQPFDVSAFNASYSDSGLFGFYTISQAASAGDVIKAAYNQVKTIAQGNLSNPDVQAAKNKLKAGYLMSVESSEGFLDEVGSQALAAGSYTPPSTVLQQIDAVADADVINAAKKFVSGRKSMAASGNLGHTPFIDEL
# [4] = target: NADH dehydrogenase [ubiquinone] 1 alpha subcomplex subunit 9, mitochondrial (UniProt P34943)
# Chain of NADH dehydrogenase [ubiquinone] 1 alpha subcomplex subunit 9, mitochondrial (P34943 whole entry, one chain of several): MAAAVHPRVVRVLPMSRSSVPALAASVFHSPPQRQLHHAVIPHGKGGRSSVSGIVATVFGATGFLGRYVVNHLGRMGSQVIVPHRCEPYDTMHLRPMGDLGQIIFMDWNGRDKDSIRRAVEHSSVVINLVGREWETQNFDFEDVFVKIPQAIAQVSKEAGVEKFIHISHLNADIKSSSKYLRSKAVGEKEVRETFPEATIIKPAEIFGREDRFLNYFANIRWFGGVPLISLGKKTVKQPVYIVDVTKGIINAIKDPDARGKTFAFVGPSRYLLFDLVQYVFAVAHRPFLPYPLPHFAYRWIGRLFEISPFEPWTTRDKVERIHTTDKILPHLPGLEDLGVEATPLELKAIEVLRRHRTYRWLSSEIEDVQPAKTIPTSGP
# Chain of NADH dehydrogenase [ubiquinone] 1 beta subcomplex subunit 11, mitochondrial (Q8HXG5 whole entry, one chain of several): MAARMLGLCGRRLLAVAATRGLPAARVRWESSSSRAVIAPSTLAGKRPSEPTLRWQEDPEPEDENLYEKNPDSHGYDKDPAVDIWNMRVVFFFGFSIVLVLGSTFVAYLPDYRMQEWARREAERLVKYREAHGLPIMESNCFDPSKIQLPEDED
substance,measurement,setting,value
G5E543,listed as a hit,[1],yes
same,listed as a hit,[2],yes
A0A3Q1MBD7,listed as a hit,[3],yes
A8WFQ0,listed as a hit,[4],yes
